From PubChem BioAssay AID897 (National Center for Advancing Translational Sciences (NCATS), 2007)
This is one part of the list. Records with an inconclusive call do not appear. A number with no mark means an inactive call. The source made the active and inactive calls. Calls come from the whole dose curve; as a rule, active = well fitted inhibition curve with a large enough effect in the main read-out, with a control signal flat (not every such curve was filed as active); inconclusive = small, poorly fitted or top-dose-only effect, or a change in a side signal; inactive = no such curve, though single readings can be large or run the other way.

target: Caspase-7 (Homo sapiens) (UniProt P55210); experiment: Confirmation Concentration-Response Assay for Allosteric/Competitive Inhibitors of Caspase-7; conditions: recombinant caspase-7, fluorogenic substrate cleavage; series mostly up to 57.5 µM; activity change, negative = inhibition: at the top concentration
Excerpt: NIH Molecular Libraries Screening Centers Network [MLSCN]
NIH Chemical Genomics Center [NCGC]
PI Name: Dr. James Wells,
Dr. Enrique Perez-Paya, Dr.Janice Williams, Dr. Dennis Wolan, a person
The caspases (Cysteine Aspartyl Protease) comprise a related family of 14 dimeric proteases that are critical mediators of apoptosis (programmed cell death) and inflammation. The caspases represent an important class of drug targets for stroke, ischemia, cancer and inflammatory diseases. […] One goal of this project was to identify compounds that act as allosteric inhibitors via stabilizing the procaspase form of the enzyme. Previous work in Well's laboratory has shown that such allosteric inhibitors can be identified and these act by binding at the dimer interface of enzyme (Hardy, Lam et al., 2004).
The biochemical assay was configured using purified caspase 7 at a high enzyme concentration to promote formation of the homodimers and thus facilitate the identification of allosteric inhibitors. […] After initiation of the assay with substrate the plates were rapidly read using an automated robotic system (Kalypsys, Inc.) to maintain consistent timing. […]
Caspase 7 was prepared in buffer (50 mM HEPES pH 7.5, 50 mM KCl, 200 mM NaCl, 10 mM DTT, 0.1% CHAPS) at a concentration of 66.6 nM and 3 uL was dispensed to all wells using black solid Kalypsys 1536-well plates. […] The plates were then exposed using 405 nm excitation/520 nm emission filters for 4 sec and read at 20 sec intervals for 3 min. […]
Concentration-response curves were fitted to the data calculated from slope of the linear regression of fluorescent intensity versus time (the rate). The concentration-effect curves were then classified based on curve quality (r2), response magnitude and degree of measured activity. […] Inconclusive compounds had appreciable concentration-dependent effects on both the measured rate and the interpolated basal fluorescence intensity at the start of the reaction but where the basal fluorescent intensity was marginal (e.g. < 10-fold). […]

Caspase-7 (Homo sapiens), sequence (P55210 24-198 limits assumed): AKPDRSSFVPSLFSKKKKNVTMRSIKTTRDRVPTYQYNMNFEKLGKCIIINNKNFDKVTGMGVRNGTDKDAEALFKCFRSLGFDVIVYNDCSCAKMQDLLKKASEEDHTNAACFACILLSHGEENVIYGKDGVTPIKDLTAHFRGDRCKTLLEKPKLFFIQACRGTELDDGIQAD
Caspase-7 (Homo sapiens), sequence (P55210 207-303 limits assumed): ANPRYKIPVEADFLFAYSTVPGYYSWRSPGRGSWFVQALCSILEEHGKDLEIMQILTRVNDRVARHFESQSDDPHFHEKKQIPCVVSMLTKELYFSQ

| Structure (SMILES) | activity change, negative = inhibition | Potency |
| --- | --- | --- |
| CCN1C(=O)/C(=C2/Sc3ccccc3N2CCCS(=O)(=O)O)SC1=S | -12.9% | – |
| Cc1nc2c(C(=O)NCc3ccc4c(c3)OCO4)c[nH]n2c(=O)c1Cc1ccccc1F | -50.3% | – |
| N#CC1=C(N)Oc2cc(O)ccc2C1C1CCCCC1 (stereo not drawn) | – | 25.1 µM (active) |
